Hits are enriched below; roughly 2.3% of the tested compounds scored in any of these assays.
GLD-1 RNA inh – GLD-1-TGE RNA interaction inhibition (C. elegans); purified GLD-1 + fluorescein TGE RNA, fluorescence polarization; inhibition, % at 5.96 µM; 320,000 tested, 0.44% active; AID 2280;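 active means percent inhibition above a per-plate cutoff, the plate mean of test compounds plus 3 SD, cut at about 30% in these data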
Mcl-1 Bim block – human Bim-Mcl-1 interaction inhibition; Q07820; Bead-based flow cytometry, Bim peptide-Mcl-1 binding; inhibition, % at 10 µM; 190,000 tested, 0.1% active; AID 1009; in the data active means inhibition above about 40%
Target sequence (Q07820 whole entry, looked up): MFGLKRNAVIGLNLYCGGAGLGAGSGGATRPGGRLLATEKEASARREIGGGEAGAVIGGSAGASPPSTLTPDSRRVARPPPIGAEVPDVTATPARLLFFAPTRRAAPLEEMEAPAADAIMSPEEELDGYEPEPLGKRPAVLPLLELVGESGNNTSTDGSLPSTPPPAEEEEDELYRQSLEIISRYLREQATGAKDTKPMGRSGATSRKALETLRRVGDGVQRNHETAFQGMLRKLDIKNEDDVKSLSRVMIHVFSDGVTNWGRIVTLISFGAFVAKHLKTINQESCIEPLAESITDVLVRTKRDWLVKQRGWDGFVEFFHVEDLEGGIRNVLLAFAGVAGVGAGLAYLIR
Bcl-xL primary – blocks human Bcl-xL binding to Bim BH3 peptide; Q07817; GST-Bcl-xL / FITC-Bim BH3 peptide fluorescence polarization; inhibition, % at 10.9 µM; 320,000 tested, 0.7% active; AID 2129;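 active means inhibition above the mean of all tested compounds plus 3 SD, cutoff set per campaign, cut at about 30% in these data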;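 further: inhibitors lower millipolarization by displacing the labeled peptide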
Target sequence (Q07817 whole entry, looked up): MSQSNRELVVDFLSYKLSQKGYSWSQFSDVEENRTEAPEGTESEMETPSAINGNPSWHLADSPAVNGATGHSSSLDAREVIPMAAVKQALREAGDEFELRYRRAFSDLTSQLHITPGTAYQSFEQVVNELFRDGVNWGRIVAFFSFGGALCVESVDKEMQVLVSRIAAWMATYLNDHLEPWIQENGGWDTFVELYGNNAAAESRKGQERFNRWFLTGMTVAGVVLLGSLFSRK
MCL1 BIM primary – inhibitors of human MCL1 binding to BIM-BH3 peptide; GST-MCL1 / FITC-Bim-BH3 fluorescence polarization; Q07820; AID 2057; 320,000 tested, 0.68% active; inhibition, % at 10.9 µM;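 active means inhibition above the mean inhibition of all tested compounds plus 3 SD, set per campaign, cut at about 40% in these data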;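 further: higher means more loss of mP so more displacement of Bim peptide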
Mcl1 Bid PPI – disrupts binding of human Mcl-1 to Bid peptide. Q07820. TR-FRET Mcl-1/Bid-Dy647 peptide binding, 1536-well. inhibition, % at 21.7 µM. 220,000 tested, 0.97% active. AID 1021;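 active means compounds that cut the binding signal by more than half at the single screening dose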;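 further: His-tagged Mcl-1 with europium anti-His antibody binding Bid BH3 peptide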
Mcl1-Noxa inh – Mcl-1/Noxa interaction inhibition; inhibition, % at 21.7 µM; TR-FRET Mcl-1/Noxa peptide binding, 2 h; AID 1022; 220,000 tested, 1.5% active;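 active means compounds that cut the protein-peptide binding signal by more than 50% relative to plate controls in a single-dose test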;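 further: His-tagged Mcl-1 with rhodamine Noxa BH3 peptide and terbium anti-His antibody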
A number is an active result; n = inactive; x = not tested or not shown.

SMILES	GLD-1 RNA inh	Mcl-1 Bim block	Bcl-xL primary	MCL1 BIM primary	Mcl1 Bid PPI	Mcl1-Noxa inh
O=C(NC1CCN(C(=O)NCc2ccccc2)CC1)c1cccc(F)c1	n	x	n	n	x	x
O=C(N/N=C1/C(=O)c2cccc3cccc1c23)c1ccc(Cl)cc1	n	n	57	46	88	n
Cc1ccccc1C(=O)Nc1nc(-c2cccnc2)cs1	n	x	n	n	n	74.9
OCCN1CCN(CC(O)COCc2ccc3c(c2)OCO3)CC1 (centres undefined)	n	n	n	n	n	n
O=C(Nc1cccc(C(F)(F)F)c1)C1CCN(S(=O)(=O)c2ccc(N3CCCC3=O)cc2)CC1	n	x	n	n	x	x
Cn1nc(-c2ccc(Cl)cc2)c2cc(C(=O)NCCN3CCOCC3)sc21	n	n	n	n	94	n
COc1cc(OC)c(C2Nc3ccccc3NC3=C2C(=O)CC(C)(C)C3)cc1OC (centres undefined)	n	x	n	n	x	x
CCC(Cc1ccccc1)NC(=O)c1cc(S(=O)(=O)N2CCCCC2)c[nH]1 (centres undefined)	n	x	n	n	x	x
COc1ccccc1NC(=O)c1ccc(COc2ccc3c(c2)CCC3)cc1	n	n	n	n	n	n
Cc1ccc(CN2CCN(C(=O)c3ccco3)CC2)cc1	n	n	n	n	n	n
N#C/C=C1/NC(=O)c2ccccc2S1	n	n	n	n	65	n
O=C(NCCN1CCN(C(=O)c2ccc([N+](=O)[O-])cc2)CC1)C(=O)NCc1ccccc1	n	x	n	n	x	x
O=C1Cc2cc(NS(=O)(=O)c3cc(F)ccc3F)cc3c2N1CCC3	n	x	n	n	x	x
O=c1cc(CO)oc(C(Nc2ccccn2)c2ccc(C(F)(F)F)cc2)c1O (centres undefined)	n	n	n	n	n	n
COc1cc(NC(=O)c2ccc(OCc3c(C)noc3C)c(OC)c2)cc(OC)c1	n	x	x	x	x	x
COc1cc2cncc(Cc3ccc(Cl)cc3)c2cc1OC	n	x	n	n	x	x
O=C(Nc1ccc(F)c(Cl)c1)c1ccc2c(=O)n3c(nc2c1)CCCCC3	n	61	n	n	n	n
CCCN1CCN(c2nc(-c3cccs3)nc3ccccc23)CC1	n	n	n	n	n	53
O=C(N/C(=C/c1cccc([N+](=O)[O-])c1)C(=O)N1CCOCC1)c1ccccc1Br	n	x	n	n	x	x
CCCOC(=O)c1sc2nc3c(cc2c1N)C(=O)CCC3	n	n	n	n	n	n
O=[N+]([O-])c1cc([N+](=O)[O-])c2c(=Nc3ccccc3)n(-c3ccccc3)n(O)c2c1	n	n	n	n	n	62
Cc1cc2ccccc2n1CCNC(=O)c1ccccc1	n	n	n	n	n	n
S=c1[nH]c(-c2ccccc2)cn1/N=C/c1ccncc1	n	x	n	n	n	n
Nc1nc(NCCc2ccccc2)nc(NCCO)c1[N+](=O)[O-]	n	x	n	n	x	x
CC(OC(=O)c1ccc2c(=O)n3c(nc2c1)CCCCC3)C(=O)Nc1ccc(F)cc1Cl (centres undefined)	n	n	n	n	64	n
SMILES	GLD-1 RNA inh	Mcl-1 Bim block	Bcl-xL primary	MCL1 BIM primary	Mcl1 Bid PPI	Mcl1-Noxa inh
CC1CCC(C(C)C)C(OC(=O)CSc2nccc(=O)[nH]2)C1 (centres undefined)	n	n	n	n	n	n
CCOC(=O)c1c(NC(=O)C2CCCCC2)sc2c1CCN(C(C)C)C2	n	x	n	n	x	x
CC(=O)c1ccccc1NC(=O)c1ccc(N2CCCC2=O)cc1	n	x	n	n	x	x
COCCN1C(=O)/C(=C/c2ccc(OCc3ccc(C(=O)O)cc3)c(OC)c2)SC1=Nc1ccccc1	n	n	n	n	n	64
Cc1ccc(S(=O)(=O)Nc2nc3ccccc3nc2N2CCN(c3ccccc3F)CC2)cc1	n	n	n	n	n	51
C=CCn1c(SCC(=O)Nc2ccc(N3CCOCC3)cc2)nnc1-c1ccncc1	n	x	n	n	x	x
Cc1cccc(CSc2nc3c(c(-c4cccs4)c2C#N)CN(C)CC3)c1	n	n	33	n	n	n
O=C(c1ccccc1F)N1CCN(Cc2ccccc2F)CC1	n	n	n	n	59	n
COc1ccccc1CNc1nc(-c2cc(C)n(C)c2C)cs1	x	n	x	x	65	90
CN1CCc2nc(SCC(=O)Nc3cccc(F)c3)c(C#N)c(-c3cccs3)c2C1	n	n	39	n	n	n
COc1ccc(-c2csc(NC(=S)NC(=O)c3cccs3)n2)cc1Br	n	x	n	n	n	n
CCC(C)[C@H](NC(=O)Nc1ccccc1F)C(=O)O (some centres undefined)	n	x	n	n	85	n
Cc1ccccc1NC(=O)c1cc(S(=O)(=O)N2CCOCC2)cn1C	n	x	n	n	x	x
CCCCN(C(=O)C(C)Oc1cccc(Cl)c1)c1c(N)n(CCC)c(=O)[nH]c1=O (centres undefined)	n	x	n	n	x	x
Oc1ccc(-c2csc(Nc3ncccn3)n2)c(O)c1	n	n	n	n	n	72
Cc1nc2ccc(C(=O)N3CCN(Cc4ccccc4)CC3)cc2[nH]1	n	x	n	n	x	x
Cc1ccc(-c2c(=O)n(OCc3ccccn3)c3ccccc3[n+]2[O-])cc1	x	n	x	x	n	n
Cc1ccc(S(=O)(=O)N2CCN(C(=O)c3ccc(Br)o3)CC2)c(C)c1	n	x	n	n	x	x
COCCn1c(-c2ccc(F)cc2)nc2oc3cc(OC)ccc3c(=O)c2c1=O	n	x	n	n	n	n
COC(=O)c1cc(NC(=O)COC(=O)C2COc3ccccc3O2)cc(C(=O)OC)c1 (centres undefined)	n	x	x	x	x	x
CCCOc1ccc(CNC(=O)c2ccc3nc(N4CCOCC4)sc3c2)cc1	n	x	n	n	x	x
CCOC(=O)c1cc(-c2nnc(-c3ccc(Cl)cc3)o2)c(C)nc1C	n	40	n	n	n	n
CC1CN(C(=O)C(C)OC(=O)c2ccc3ncsc3c2)CC(C)O1 (centres undefined)	n	x	n	n	x	x
CC(=O)Nc1ccc(S(=O)(=O)N(C#N)c2nc(C)cc(C)n2)cc1	n	x	n	n	x	x
COCCNc1nc(-c2cc(C)n(CCc3ccc(OC)cc3)c2C)cs1	n	n	33	n	n	57
SMILES	GLD-1 RNA inh	Mcl-1 Bim block	Bcl-xL primary	MCL1 BIM primary	Mcl1 Bid PPI	Mcl1-Noxa inh
Cc1ccc(-n2c(C)cc(-c3csc(N)n3)c2C)cc1	n	n	n	n	n	n
CC(C)CC(=O)N1CCN(CC2CC=CCC2)CC1 (centres undefined)	n	n	n	n	56.8	n
Cc1ccc(-c2ccc(CCC(=O)O)n2NC(=O)c2cccs2)cc1	n	49	n	n	n	n
O=C(Nc1ccc(N2CCCC2)cc1)c1ccc2ccccc2c1	n	n	n	n	n	74.5
Cc1ccc(-n2c(C)nc3oc4ccccc4c(=O)c3c2=O)cc1	n	n	n	n	n	65
Cc1cccnc1Oc1ncccc1N	n	x	n	n	x	x

Bioassay records (PubChem BioAssay)
